Out of some 69,000 compounds screened, about 8,600 (12%) showed an effect of 50% or more. This is one part of a sample in which strong results are shown more often than they occur.
test system: Plasmodium berghei; experiment: Screen against P. berghei liver stage (PbLuc), transformed with Luciferase, at 10uM; assay type: functional, HepG2; conditions: tested at 10 uM

Cc1cc2nc(C(C)C)cc(N(C)CC3CCCN(CCO)C3)n2n1 (configuration not stated) was tested. Which INHIBITION did it give?
The INHIBITION was 58.5%.

For COc1ccc(-c2cc(=O)n3c(n2)CCCCC3)cc1, which INHIBITION is on record?
The INHIBITION was 1.45%.

CC(C)C1CN(C(=O)c2ccn(C)c(=O)c2)c2ccccc2N1 (configuration not stated) was tested. Which INHIBITION did it give?
The INHIBITION was -36.7%.

Which INHIBITION does the source give for CC(NS(C)(=O)=O)C(=O)N1CCCN(Cc2cscn2)CC1 (configuration not stated) here?
The INHIBITION was 48.9%.

Cc1ccc(CN2CCn3c(CN(C)C(C)C)cnc3C2)s1 was tested. Which INHIBITION did it give?
The INHIBITION was 7.53%.

How did the INHIBITION turn out when CS(=O)(=O)N1CCCCCC1C1CCN(Cc2nc(C3CC3)no2)CC1 (configuration not stated) was run?
Its INHIBITION is 29.1%.

How did the INHIBITION turn out when COc1ccc(CNC(=O)N2CCOCC2C2CC2)cc1C (configuration not stated) was run?
Its INHIBITION is 66.7%.

For Cc1cc(F)c2c(c1)CCCN2S(=O)(=O)c1ncn(C)c1Cl, which INHIBITION is on record?
Its INHIBITION is 33.7%.

How did the INHIBITION turn out when CN(C)C(=O)N1CCCC2(CCN(Cc3ccc(Cl)c(F)c3)C2)C1 (configuration not stated) was run?
Its INHIBITION is 16.9%.

For CC(COc1ccccc1)NS(C)(=O)=O (configuration not stated), which INHIBITION is on record?
Its INHIBITION is 52.6%.

Cc1cc(C(=O)NC(C)c2nnn[nH]2)c2ccc(C)c(C)c2n1 (configuration not stated) was tested. Which INHIBITION did it give?
The INHIBITION was -11.6%.

Which INHIBITION does the source give for Cc1cc(N2CCC(n3cc(CCCO)nn3)CC2)ccn1 here?
The INHIBITION was 41%.

With COc1ccc(CN2CC(O)CN(C(=O)c3ccccc3)CC2=O)cc1 (configuration not stated) as the compound, how does the INHIBITION read?
Its INHIBITION is 23%.

How did the INHIBITION turn out when O=C(CN1CC(c2nc(-c3ccco3)no2)C1)NCCc1ccccc1 was run?
Its INHIBITION is -63.6%.

For Cc1nc2[nH]cnc(Nc3ccn(C)n3)c-2n1, which INHIBITION is on record?
Its INHIBITION is 25.9%.

With O=C(c1ccccc1O)N1CCN(C(=O)C2CCC2)CC1 as the compound, how does the INHIBITION read?
Its INHIBITION is -14.3%.

For O=C1COc2cc(S(=O)(=O)NCCC3=CCCCC3)c(Cl)cc2N1, which INHIBITION is on record?
The INHIBITION was 48.4%.

How did the INHIBITION turn out when COc1cccc(OCCNS(=O)(=O)Cc2ccccc2)c1 was run?
Its INHIBITION is 10.7%.

How did the INHIBITION turn out when Cc1nnc(NC(=O)CN2CCCC2c2c(C)nn(C)c2C)s1 (configuration not stated) was run?
The INHIBITION was -24.2%.

Which INHIBITION does the source give for O[C@H]1CN(CCOc2ccc(F)cc2)CC[C@@]12CCCO2 here?
Its INHIBITION is 62.9%.

For Cc1nn(C)c(C)c1C1CCCN1C(=O)c1cc(C(N)=O)cs1 (configuration not stated), which INHIBITION is on record?
The INHIBITION was -11.2%.

c1ccc(Oc2nccnc2C2CCN(C3CCOCC3)CC2)cc1 was tested. Which INHIBITION did it give?
Its INHIBITION is -38.3%.

How did the INHIBITION turn out when CN(Cc1ccco1)C(=O)c1ccc(=O)n(C)c1 was run?
The INHIBITION was 55.4%.

How did the INHIBITION turn out when CCN1CCn2c(-c3cccc(F)c3)cnc2C12CCN(C(C)=O)CC2 was run?
Its INHIBITION is 85.2%.

For O=C(CSCC1CC1)N1C[C@H]2CC[C@@H](C1)N(Cc1ccccn1)C2=O, which INHIBITION is on record?
Its INHIBITION is 17%.

Which INHIBITION does the source give for CN1CCC(n2nc(CC3CC3)nc2-c2ccc(F)cc2Cl)CC1 here?
The INHIBITION was 34.9%.

c1cnc2[nH]nc(C3CCN(Cc4ccsc4)CC3)c2c1 was tested. Which INHIBITION did it give?
Its INHIBITION is 22%.

With CN(C)c1cc(C2CCCN2Cc2ccccc2OCC(=O)O)ccn1 (configuration not stated) as the compound, how does the INHIBITION read?
Its INHIBITION is 24.4%.

For CC(=O)Nc1ccc(-c2cn(CCn3c(C)cc(C)nc3=O)nn2)cc1, which INHIBITION is on record?
Its INHIBITION is -31.1%.

Which INHIBITION does the source give for O=C(CCn1cncn1)N1CCCC(CO)(CCCc2ccccc2)C1 (configuration not stated) here?
Its INHIBITION is 72.3%.

For O=C(c1cncnc1)N1C[C@@H]2CC[C@H](Oc3cccc(F)c3)[C@@H]2C1, which INHIBITION is on record?
The INHIBITION was 5.11%.

For Cc1nc(COC[C@@H]2CC[C@H]3NCC[C@H]3O2)cs1, which INHIBITION is on record?
The INHIBITION was 55.6%.
